PAFAH1B3 inh: inhibitors of human PAFAH1B3. Q15102. recombinant PAFAH1B3, FP-rhodamine probe, fluorescence polarization. inhibition, % at 3.39 µM. hit rate 0.28% among 340,000. AID 492972;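 active = inhibition above the screen-wide average of all tested compounds plus 3 SD, cut at about 25% in these data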;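 also: 0% = enzyme with DMSO only and 100% = wells lacking PAFAH1B3 protein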
LYPLA2 inh: LYPLA2 (human) inhibition in PME1 counter-screen. O95372. recombinant LYPLA2, FP-Rh probe fluorescence polarization. inhibition, % at 5.9 µM. hit rate 0.38% among 320,000;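 active = inhibition above the screen-wide mean plus 3 SD, limit set per campaign, cut at about 26% in these data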;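 also: 0% = LYPLA2 with DMSO and 100% = wells lacking LYPLA2 enzyme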
PAFAH1B2 inh: inhibitors of human PAFAH1B2; P68402; recombinant PAFAH1B2, FP-rhodamine activity probe, fluorescence polarization; inhibition, % at 3.39 µM; hit rate 1.2% among 340,000; AID 492953;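 active = inhibition above the mean of all tested compounds plus 3 SD, cut at about 24% in these data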;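 also: 0% = enzyme with DMSO and 100% = wells lacking PAFAH1B2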
Target sequence (P68402 whole entry, looked up): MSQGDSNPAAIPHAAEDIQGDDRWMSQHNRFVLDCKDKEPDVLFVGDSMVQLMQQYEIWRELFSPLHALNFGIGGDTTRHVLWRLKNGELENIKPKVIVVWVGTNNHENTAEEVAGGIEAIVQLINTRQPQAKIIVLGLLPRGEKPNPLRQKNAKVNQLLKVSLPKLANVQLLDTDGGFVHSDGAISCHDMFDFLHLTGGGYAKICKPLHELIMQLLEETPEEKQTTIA
pPAFAH inh: pPAFAH (human) enzyme inhibition | inhibition, % at 3.39 µM | hit rate 1.5% among 330,000 | Q13093 | recombinant pPAFAH, FP-rhodamine probe fluorescence polarization | AID 463082;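 active = inhibition above the mean inhibition across the screen plus 3 SD, cut at about 25% in these data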;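 also: inhibitors block binding of the rhodamine activity-based probe so polarization drops; 0% = enzyme with DMSO and 100% = wells lacking pPAFAH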
PAFAH2 FP inh: inhibitors of human PAFAH2 | recombinant PAFAH2, FP-rhodamine activity probe, fluorescence polarization | inhibition, % at 3.39 µM | AID 492956 | hit rate 0.99% among 340,000 | Q99487;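 active = inhibition above the mean over all tested compounds plus 3 SD, cut at about 30% in these data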;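 also: inhibitors block probe labeling of enzyme so polarization drops; 0% = enzyme with DMSO and 100% = wells lacking PAFAH2 protein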
LYPLA1 counter: counter-screen for PME1 inhibitors: inhibitors of human LYPLA1. inhibition, % at 5.9 µM. recombinant LYPLA1, FP-Rh probe fluorescence polarization. hit rate 0.16% among 320,000;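 active = inhibition above the mean of all tested compounds plus 3 SD, set per campaign, cut at about 14% in these data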;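 also: inhibitors block serine hydrolase probe labeling of LYPLA1 so polarization falls; 0% = enzyme with DMSO and 100% = wells lacking LYPLA1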
Target sequence (O75608 whole entry, looked up): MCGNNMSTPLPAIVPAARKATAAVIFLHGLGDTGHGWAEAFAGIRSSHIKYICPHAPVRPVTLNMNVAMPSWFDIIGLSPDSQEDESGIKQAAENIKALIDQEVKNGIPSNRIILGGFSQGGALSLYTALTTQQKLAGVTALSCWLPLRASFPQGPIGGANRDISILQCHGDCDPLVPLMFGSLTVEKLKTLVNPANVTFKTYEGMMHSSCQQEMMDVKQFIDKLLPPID
* hit, by the source's call. In the library only some 2.9% were active in any assay of this set; here they are far more common.

For C=CCn1c(O)c(N=NC(=S)Nc2cccc(OC)c2)c2ccccc21 the results were PAFAH1B3 inh 3.6, LYPLA2 inh 10.4, PAFAH1B2 inh -2.2, pPAFAH inh 9.5, PAFAH2 FP inh -12.2 and LYPLA1 counter 13.3.
COC(=O)c1sccc1NC(=O)c1sccc1C was read as PAFAH1B3 inh -2.8, LYPLA2 inh 5.9, PAFAH1B2 inh 2.0, pPAFAH inh 2.7, PAFAH2 FP inh 7.0 and LYPLA1 counter 1.3.
O=C(NNC(=O)C1CCN(S(=O)(=O)c2ccc(Cl)cc2)CC1)c1ccccc1 was read as PAFAH1B3 inh -3.3, LYPLA2 inh 0.1, PAFAH1B2 inh 34.1*, pPAFAH inh -1.2, PAFAH2 FP inh 8.0 and LYPLA1 counter -0.3.
Screening CN(C)C(=C(C#N)C#N)N1CCN(c2ccc(Cl)cc2)CC1 returned PAFAH1B3 inh 2.2, LYPLA2 inh 3.2, PAFAH1B2 inh 5.5, pPAFAH inh 0.5, PAFAH2 FP inh 6.1 and LYPLA1 counter -0.8.
NC(=O)c1ccsc1NC(=O)C1CCN(S(=O)(=O)c2cccs2)CC1 was read as PAFAH1B3 inh 8.1, LYPLA2 inh -4.5, PAFAH1B2 inh -0.4, pPAFAH inh -0.7, PAFAH2 FP inh 0.7 and LYPLA1 counter -0.8.
COc1ccc(/C=C/C(=O)OCC(=O)NC2CCCC(C)C2C)c(OC)c1 (stereo unspecified) was read as PAFAH1B3 inh -1.1, PAFAH1B2 inh -1.6, pPAFAH inh 29.4* and PAFAH2 FP inh 76.1*.
CCC1CCC2(CC1)NNC(=S)NN2 was read as PAFAH1B3 inh 6.7, LYPLA2 inh 6.9, PAFAH1B2 inh 3.0, pPAFAH inh 4.3, PAFAH2 FP inh -0.3 and LYPLA1 counter -1.6.
`CCN1CCN(C(c2cccs2)C(C)NC(=S)NC2CCCCC2)CC1` (stereo unspecified) gave PAFAH1B3 inh 6.8, LYPLA2 inh -1.4, PAFAH1B2 inh 0.9, pPAFAH inh 33.6*, PAFAH2 FP inh -3.1 and LYPLA1 counter -0.1.
For Cc1cc(OCCOCCN(C)C)ccc1Cl the results were PAFAH1B3 inh 4.9, LYPLA2 inh 1.4, PAFAH1B2 inh 1.9, pPAFAH inh 0.9, PAFAH2 FP inh 0.0 and LYPLA1 counter -1.0.
For CCn1c(CSc2ncn[nH]2)nc2cc(C(=O)O)ccc21 the results were PAFAH1B3 inh -0.9, LYPLA2 inh 10.5, PAFAH1B2 inh 5.4, pPAFAH inh 7.7, PAFAH2 FP inh 12.0 and LYPLA1 counter 4.2.
For O=C(CSc1n[nH]c(=O)[nH]c1=O)c1ccc(Cl)cc1Cl the results were PAFAH1B3 inh 6.8, LYPLA2 inh -0.7, PAFAH1B2 inh 29.7*, pPAFAH inh 0.3, PAFAH2 FP inh 1.5 and LYPLA1 counter -2.3.
Screening Cc1ccc(S(=O)(=O)NCCc2cccs2)cc1 returned PAFAH1B3 inh 3.8, LYPLA2 inh 7.8, PAFAH1B2 inh 5.7, pPAFAH inh 2.2, PAFAH2 FP inh 4.3 and LYPLA1 counter 3.3.
`CCc1ccc(NC(=O)C2CCCN(S(=O)(=O)c3cccs3)C2)cc1` (stereo unspecified) gave PAFAH1B3 inh -4.8, LYPLA2 inh 2.1, PAFAH1B2 inh 0.2, pPAFAH inh 8.6, PAFAH2 FP inh -3.0 and LYPLA1 counter -1.6.
Screening COc1ccc(OC)c(Nc2nc(-c3sc(NC(=O)C(C)(C)C)nc3C)cs2)c1 returned PAFAH1B3 inh 5.5, LYPLA2 inh -15.1, PAFAH1B2 inh 3.4, pPAFAH inh 30.5*, PAFAH2 FP inh 15.0 and LYPLA1 counter -10.0.
CC(=O)Nc1ccc(C(=O)OCc2ccc(Cl)cc2)cc1 was read as PAFAH1B3 inh 2.5, LYPLA2 inh 1.9, PAFAH1B2 inh 23.4, pPAFAH inh -0.6, PAFAH2 FP inh 30.8* and LYPLA1 counter -5.0.
C[C@]12CCC[C@H](O1)c1c(cc3c(c1O)C(=O)c1c(O)cc(O)cc1C3=O)O2 was read as PAFAH1B3 inh 18.9, LYPLA2 inh 6.5, PAFAH1B2 inh 14.6, pPAFAH inh 27.0*, PAFAH2 FP inh 30.2* and LYPLA1 counter 1.4.
